In PubChem BioAssay (NCATS):
Several values for one entry are separate records, joined by “and”; a condition that tells them apart may be missing. Identical values can stand only once. Results filed as inconclusive are left out. Where a call stands in place of a potency, no number is given. More than one record can exist for a structure, and the calls need not agree. Activity calls are given as the source filed them. Calls come from the whole dose curve; as a rule, active = well fitted inhibition curve with a large enough effect; inconclusive = small, poorly fitted or top-dose-only effect; inactive = flat fitted curve, though single readings scatter.

These molecules were tested against Phospholipid hydroperoxide glutathione peroxidase GPX4 (Homo sapiens) (UniProt P36969) (assay: Primary qHTS Assay for Inhibitors of Recombinant Selenoprotein Glutathione Peroxidase 4 (GPX4) (AID 1845192; note: nearly all actives have a fitted effect of over 65% in size)). Settings: recombinant GPX4, GR-coupled NADPH fluorescence, 15 min; series mostly up to 50 µM.
Sequence of Phospholipid hydroperoxide glutathione peroxidase GPX4 (Homo sapiens) (P36969 whole entry, looked up): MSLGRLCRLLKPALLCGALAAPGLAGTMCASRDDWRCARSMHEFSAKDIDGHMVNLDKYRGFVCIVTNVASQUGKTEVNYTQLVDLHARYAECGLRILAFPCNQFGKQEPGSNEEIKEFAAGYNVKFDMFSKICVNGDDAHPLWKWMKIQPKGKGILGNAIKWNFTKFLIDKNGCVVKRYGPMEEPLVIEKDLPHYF
Text: Assay Provider: Elias S.J. Arner MD PhD.
Department of Medical Biochemistry and Biophysics
Karolinska Institutet, Solna, Stockholm, Sweden
Selenoprotein glutathione peroxidases (GPX), like the ubiquitously expressed GPX1 and the ferroptosis modulator GPX4, enact their antioxidant activities by reducing hydroperoxides using glutathione. […] GPX1 and GPX4 inhibitors have thus shown promise as anti-cancer agents. Existing inhibitors are often promiscuous, or modulate GPX activity only indirectly, so novel direct inhibitors identified through screening against GPX1 and GPX4 could be valuable. Here, we developed optimized glutathione reductase (GR)-coupled GPX assays for the biochemical high-throughput screen (HTS) of almost 12,000 compounds with known mechanisms of action. Initial hits were triaged using a GR counter-screen, assessed for isoform specificity using a separate GPX2 assay, and were assessed for general selenocysteine-targeting activity using a thioredoxin reductase (TXNRD1) assay. With this suite of assays, we identified novel GPX1/GPX2- and GPX4-specific inhibitors and can here present a validated pipeline for future discovery research for selenoprotein-targeting agents.
SEQUENCE No. (e.g., 1, 2, 3, etc.); […] (e.g., Cells, Incubation, Reagent, etc.); VALUE; DESCRIPTION.
1; Reagent 1; 3 uL; 333.33 nM GPx4 enzyme or no enzyme control in 1536-well, black, solid Greiner assay plate.
2; Compound; 25 nL; Kalypsis pin tool (Wako USA) equipped with a 1536-well pin head.
3; Incubation; 30 min; room temperature.
4; Reagent 2; 1 uL; 500 nM GR, 5 mM GSH, 2.5 mM NADPH solution
5; Reagent 3; 1 uL; 2.5 mM CHP in 50% EtOH.
6; Detection; Fluorescence; ViewLux microplate reader, excitation 340 nm and emission 450 nm.
7; Incubation; 15 min; room temperature.
8; Detection; Fluorescence; ViewLux microplate reader, excitation 340 nm and emission 450 nm.
NOTES (numbers refer to Sequence numbers above)
1. 3 µL of 333.33 nM GPX4 and 0.016% BSA in assay buffer (50 mM Tris-HCl, 2 mM EDTA (pH 7.5), 150 mM NaCl) was added to columns 3-48 of 1536-well plates using a BioRAPTR Flying Reagent Dispenser (Let's Go Robotics (LGR), Carlsbad, CA). A no-enzyme control (0.01% BSA in TES assay buffer) was added to columns 1-2.
2. 25 nL, library and DMSO controls were added to each well with a pin tool (Kalypsys).
3. The assay plates were incubated for 30 minutes at room temperature.
4. 1 µL of master mix (500 nM glutathione reductase (GR), 5 mM reduced glutathione (GSH), 2.5 mM NADPH in assay buffer) was added.
5. 1 µL of cumene hydroperoxide (CHP) ([2.5 mM] in 50% EtOH) was then added within 5 minutes to initiate the reaction. Final concentrations were: 200 nM GPX4, 1 mM GSH, 0.5 mM CHP, 0.5 mM NADPH, 100 nM GR, 0.01% BSA.
6. Initial fluorescence readout (t=0) at 340/450 nm was measured using a ViewLux multimodal detector (PerkinElmer, Waltham, MA).
8. Endpoint fluorescence readout (t=15) at 340/450 nm was measured 15 min after room temperature incubation.
Potency is the fitted concentration of half-maximal effect.

Structure (SMILES)	Potency	activity change, negative = inhibition
Cc1ccc(C(=O)C(C)CN2CCCCC2)cc1 (stereo not given)	inactive	
C[C@H]1[C@H](NC(=O)/C(=N/OC(C)(C)C(=O)O)c2csc(N)n2)C(=O)N1S(=O)(=O)O (stereo in doubt)	inactive	
CCn1cc(C(=O)O)c(=O)c2cnc(N3CCCC3)nc21		-6.64% [at 9.73 µM] (inactive)
CN(C)CCOc1ccccc1Cc1ccccc1	inactive	
CCOC(=O)/C=C(C)/C=C/C=C(C)/C=C/c1c(C)cc(OC)c(C)c1C	inactive	
C[C@H](O)C(=O)Nc1c(I)c(C(=O)NC(CO)CO)c(I)c(C(=O)NC(CO)CO)c1I	inactive	
CCCC1O[C@@H]2C[C@H]3[C@@H]4CCC5=CC(=O)C=C[C@]5(C)[C@H]4[C@@H](O)C[C@]3(C)[C@]2(C(=O)CO)O1 (stereo not given in full)	inactive	
CNCCC=C1c2ccccc2CCc2ccccc21	inactive	
CCC(NC(C)C)C(O)c1ccc(O)c(O)c1 (stereo not given)	inactive	
CC(C)(C)NC(=O)[C@@H]1CN(Cc2cccnc2)CCN1C[C@@H](O)C[C@@H](Cc1ccccc1)C(=O)N[C@H]1c2ccccc2C[C@H]1O	inactive	
CC(C)=CCC1C(=O)N(c2ccccc2)N(c2ccccc2)C1=O	inactive	
COc1ccc(OC)c(C(O)CNC(=O)CN)c1 (stereo not given)	inactive	
C=CCc1ccc(O)c(OC)c1	inactive	
C#C[C@]1(O)CC[C@H]2[C@@H]3CCc4cc(OC5CCCC5)ccc4[C@H]3CC[C@@]21C	inactive	
C=C1C[C@H]2[C@@H]3C=C(C)C4=CC(=O)CC[C@]4(C)[C@H]3CC[C@]2(C)[C@@]1(OC(C)=O)C(C)=O	inactive	
COc1cc(NS(C)(=O)=O)ccc1Nc1c2ccccc2nc2ccccc12	inactive and 22.4 µM (active)	
CC(O)(P(=O)(O)O)P(=O)(O)O	inactive	
C[C@]12CC[C@@H]3c4ccc(O)cc4CC[C@H]3[C@@H]1C[C@@H](O)[C@@H]2O	inactive	
CC(C)NC[C@@H](O)COc1cccc2ccccc12	inactive	
C[C@]12C=CC(=O)C=C1[C@@H](F)C[C@@H]1[C@@H]2[C@@H](O)C[C@@]2(C)[C@H]1CC[C@]2(O)C(=O)CO	inactive	

Structure (SMILES)	Potency	activity change, negative = inhibition
Cc1nc2n(c(=O)c1CCN1CCC(c3noc4cc(F)ccc34)CC1)CCC[C@H]2O	inactive	
COCc1c(C(C)C)nc(C(C)C)c(/C=C/[C@@H](O)C[C@@H](O)CC(=O)O)c1-c1ccc(F)cc1	inactive	
CCN(CC)C(=O)/C(C#N)=C/c1cc(O)c(O)c([N+](=O)[O-])c1	inactive	
COC(=O)[C@@H]1CC2=CC(=O)CC[C@]2(C)[C@@]23O[C@@H]2C[C@@]2(C)[C@@H](CC[C@@]24CCC(=O)O4)[C@H]13	inactive	
COc1cc(OC)cc(OC)c1	inactive	
CCCCS(=O)(=O)N[C@@H](Cc1ccc(OCCCCC2CCNCC2)cc1)C(=O)O	inactive	
CCN1CCN(c2cc3c(cc2F)c(=O)c(C(=O)O)cn3C2CC2)CC1	inactive	
CC(=O)Nc1c(I)cc(I)c(C(=O)O)c1I	inactive	
Oc1c(I)cc(Cl)c2cccnc12	inactive	
CC(C)(C(=O)c1cccnc1)c1cccnc1	inactive	
OC[C@@H](O)[C@@H](O[C@@H]1O[C@H](CO)[C@H](O)[C@H](O)[C@H]1O)[C@H](O)[C@@H](O)CO	inactive	
N[C@@H](CCC(=O)N[C@@H](CS)C(=O)NCC(=O)O)C(=O)O	inactive	
C1CCc2nnnn2CC1	inactive	
CC[N+](CC)(CCNC(=O)C(=O)NCC[N+](CC)(CC)Cc1ccccc1Cl)Cc1ccccc1Cl	inactive	
COc1cccc(OC)c1C(=O)N[C@@H]1C(=O)N2[C@@H]1SC(C)(C)[C@@H]2C(=O)O	inactive	
Oc1cc(O)c2c(c1)O[C@H](c1ccc(O)c(O)c1)[C@H](O)C2	inactive	
Nc1ccc(C(=O)O)cc1	inactive	
CC(=O)Oc1ccc(C(=C2CCCCC2)c2ccc(OC(C)=O)cc2)cc1	inactive	
O=c1[nH]c(=O)n([C@H]2CCCO2)cc1F	inactive	
Nc1cc(Cl)c(NC2=NCCN2)c(Cl)c1	inactive	
